# In the library only some 2.3% were active in any assay of this set; here they are far more common.
# MCL1 BIM primary: disrupts human MCL1 binding to BIM-BH3 peptide | inhibition, % at 10.9 µM | GST-MCL1 / FITC-Bim-BH3 fluorescence polarization | Q07820 | hit rate 0.68% among 320,000;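 active = inhibition above the mean inhibition of all tested compounds plus 3 SD, set per campaign, cut at about 40% in these data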;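 note: higher means more loss of mP so more displacement of Bim peptide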
# Target sequence (Q07820 whole entry, looked up): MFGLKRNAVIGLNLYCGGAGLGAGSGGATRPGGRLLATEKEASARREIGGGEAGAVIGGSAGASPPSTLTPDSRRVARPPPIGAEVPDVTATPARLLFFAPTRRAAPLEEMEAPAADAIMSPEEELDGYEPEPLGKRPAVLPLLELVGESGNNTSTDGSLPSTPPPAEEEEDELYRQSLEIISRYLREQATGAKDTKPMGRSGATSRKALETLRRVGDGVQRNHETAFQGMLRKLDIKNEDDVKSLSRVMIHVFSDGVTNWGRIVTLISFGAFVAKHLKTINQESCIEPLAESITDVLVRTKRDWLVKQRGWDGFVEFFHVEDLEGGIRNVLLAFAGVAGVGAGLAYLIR
# Mcl1-Noxa inh: Mcl-1/Noxa interaction inhibition. hit rate 1.5% among 220,000. Q07820. TR-FRET Mcl-1/Noxa peptide binding, 2 h. inhibition, % at 21.7 µM;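 active = compounds that cut the protein-peptide binding signal by more than 50% relative to plate controls in a single-dose test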;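 note: His-tagged Mcl-1 with rhodamine Noxa BH3 peptide and terbium anti-His antibody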
# Bcl-xL primary: Bcl-xL (human) inhibition. hit rate 0.7% among 320,000. inhibition, % at 10.9 µM. Q07817. GST-Bcl-xL / FITC-Bim BH3 peptide fluorescence polarization;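 active = inhibition above the mean of all tested compounds plus 3 SD, cutoff set per campaign, cut at about 30% in these data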;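 note: inhibitors lower millipolarization by displacing the labeled peptide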
# Mcl-1 Bim block: human Bim-Mcl-1 interaction inhibition; Bead-based flow cytometry, Bim peptide-Mcl-1 binding; hit rate 0.1% among 190,000; Q07820; inhibition, % at 10 µM; in the data active = inhibition above about 40%
# Mcl1-Bid inh: Mcl-1/Bid interaction inhibition. Q07820. TR-FRET Mcl-1/Bid-Dy647 peptide binding, 1536-well. inhibition, % at 21.7 µM. hit rate 0.97% among 220,000;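 active = compounds that cut the binding signal by more than half at the single screening dose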;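 note: His-tagged Mcl-1 with europium anti-His antibody binding Bid BH3 peptide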
# GLD-1 RNA inh: GLD-1-TGE RNA interaction inhibition (C. elegans); Q17339; purified GLD-1 + fluorescein TGE RNA, fluorescence polarization; inhibition, % at 5.96 µM; hit rate 0.44% among 320,000; AID 2280;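 active = percent inhibition above a per-plate cutoff, the plate mean of test compounds plus 3 SD, cut at about 30% in these data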
# Hits are given with their value; . = inactive; / = not tested or not shown.
SMILES,MCL1 BIM primary,Mcl1-Noxa inh,Bcl-xL primary,Mcl-1 Bim block,Mcl1-Bid inh,GLD-1 RNA inh
CC(=O)c1ccc(C(=O)Nc2nnc(-c3ccc(Cl)cc3)o2)cc1,.,.,.,/,.,.
CN(CC(=O)Nc1cccc(F)c1)C(=O)Cn1cnc2c1c(=O)n(C)c(=O)n2C,.,/,.,/,/,.
COc1cc(CNCc2ccncc2)cc(Br)c1OCc1ccccc1F,.,.,.,.,55,.
O=C(CN1CCCCC1)Nc1nnc(-c2ccc([N+](=O)[O-])cc2)s1,.,69.3,.,.,.,.
CC(C(=O)N1CCCC1)N(C)CC(=O)Nc1cccc(F)c1 (stereo unspecified),.,/,.,/,/,.
Cc1ccc(N=C2NC(=O)S/C2=C\c2ccco2)cc1,.,83,.,.,.,.
CCC(C)c1ccc(S(=O)(=O)N2CCN(c3ccccn3)CC2)cc1 (stereo unspecified),.,/,.,/,/,.
Cc1c(C(=O)N2CCC[C@H]2CO)oc2c(F)cccc12,.,/,.,/,/,.
N#CCC(=O)Nc1ccc(C(=O)OCC(=O)c2ccc3c(c2)NC(=O)CO3)cc1,.,/,.,/,/,.
CCN(CC)CCn1c(=O)n(-c2ccc(Cl)cc2)c(=O)c2c3c(sc21)CN(C)CC3,.,.,35.4,/,.,.
COc1ccc(CCNC(=O)c2ccc(OC)c(OC)c2)cc1OC,.,/,.,/,/,.
O=C(N/N=C/c1ccncc1)c1ccc(-n2cccc2)cc1,.,59,.,.,.,.
COc1cc(NC(=O)COc2ccccc2)c(OC)cc1NC(C)=O,.,.,.,.,95,.
Cc1ccc(-c2nc(Nc3ccc(N4CCOCC4)cc3)c3ccccc3n2)cc1,.,64,.,/,.,.
Cc1cccc(/C=C(\C(=O)O)c2ccc(S(=O)(=O)N3CCCC3)s2)c1,/,/,/,/,/,.
Nc1ccc(-c2nc3ccc([N+](=O)[O-])cc3[nH]2)cc1,.,51.2,.,.,.,.
Cc1ccc2nc(NC(=O)c3cc(-c4ccco4)nc4ccccc34)sc2c1,.,.,.,.,53,.
CCN(CC)c1ccc(NC(=O)COC(=O)/C=C/c2nc3ccccc3s2)cc1,.,56,.,.,.,.
Cc1cc(=O)c(C(=O)c2ccccc2)c(C)o1,.,/,37.1,/,/,.
CCOC(=O)c1c(S(=O)(=O)N2CCN(c3ccc(C(C)=O)cc3)CC2)c(C)n(C)c1C,.,/,.,/,/,.
O=C(O)c1ccc(Nc2nc(-c3cc4ccccc4oc3=O)cs2)cc1O,/,97.2,/,.,.,/
COc1ccc(NC(=O)c2sc3nc(-c4cccnc4)ccc3c2N)cc1OC,.,.,48,/,.,.
Cc1cc(C)cc(-n2c(C)cc(/C=N\NC(=O)COc3cccc4cccnc34)c2C)c1,.,.,.,.,.,.
Cc1ccc(N2CC(C(=O)NCc3n[nH]c(=O)c4ccccc34)CC2=O)cc1 (stereo unspecified),.,/,.,/,/,.
Cc1ccc(-n2c(O)c(C=Nc3ccccc3-c3n[nH]c(=S)[nH]c3=O)c3ccccc3c2=O)c(C)c1,.,63,.,.,.,.
SMILES,MCL1 BIM primary,Mcl1-Noxa inh,Bcl-xL primary,Mcl-1 Bim block,Mcl1-Bid inh,GLD-1 RNA inh
COc1ccc(C2=NOC(C)(c3nnc(-c4ccncc4)o3)C2)cc1 (stereo unspecified),.,/,.,/,/,.
COc1ccc2[nH]c3c(c2c1)CCN1C(=O)N([C@@H](C)C(=O)NC2CCCCC2C)C(=O)[C@]31C (stereo partly specified),.,/,.,/,/,.
O=C(CSc1nc2scc(-c3ccco3)c2c(=O)n1-c1ccccc1)NCC1CCCO1 (stereo unspecified),.,56,.,.,.,.
CCc1ccccc1NC(=O)c1cnn(-c2ccccc2)c1C,.,/,.,/,/,.
O=[N+]([O-])c1ccc(-c2nc3ccc([N+](=O)[O-])cc3[nH]2)cc1,.,63.3,.,.,77.7,.
CC1CCc2c(nc3sc4c(c3c2N)CCCC4)C1 (stereo unspecified),.,54,.,.,.,.
O=[N+]([O-])c1cccc(-c2ccc(C(=S)N3CCOCC3)o2)c1,.,.,.,.,.,.
O=c1cc(-c2ccccc2Cl)oc2c(NS(=O)(=O)c3cc(Cl)cc(Cl)c3O)ccc(O)c12,.,110,.,.,70,.
NCCCC[C@@H]1NC(=O)c2cc([N+](=O)[O-])cc(I)c2SC[C@@H](C(N)=O)NC(=O)[C@H](Cc2ccc(O)cc2)NC1=O,.,53.7,.,.,.,.
O=C(Nc1cccc(/C=C/c2nc3ccccc3c(=O)[nH]2)c1)c1ccccc1Cl,.,.,.,/,.,.
c1ccc(Oc2nc3ccccc3n3cccc23)cc1,.,.,.,.,67,.
O=S(=O)(c1ccc2c(c1)CCCN2)N1CCCC1,.,/,.,/,/,.
CC(C)Oc1ccc(C(=O)N/N=C/c2ccc(-c3ccc(S(=O)(=O)Nc4ncccn4)cc3)o2)cc1,.,66.8,.,.,.,.
COc1ccc(-n2nc(C(=O)NCC(=O)NCCN(C)C)c3ccccc3c2=O)c(OC)c1,.,/,.,/,/,.
COc1ccc(/C=C(\C#N)C(=O)OCC(=O)NCc2ccccc2)cc1,.,.,.,.,.,.
Cc1ccccc1C(=O)N/N=C/c1ccsc1C,.,.,.,.,.,.
CCN(CC)c1ccc(NC(=O)c2cnn(CC)c2)cc1,.,66,.,.,.,.
CN(C)C(CNC(=O)c1ccc(NS(=O)(=O)c2ccc3[nH]c(=O)[nH]c3c2)cc1)c1ccccc1 (stereo unspecified),.,/,.,/,/,.
COc1ccc(C(=O)Nc2ccc(N3CCCC3)cc2)cc1,.,86,.,.,.,.
CCCCNC(=O)C1CC(c2ccccc2[N+](=O)[O-])=NO1 (stereo unspecified),.,.,.,.,.,.
Cc1sc2nc3ccc(NCc4ccco4)nn3c(=O)c2c1C,.,.,34,.,.,.
COc1ccc(-c2cc(N)n(S(=O)(=O)c3ccc(C)cc3)n2)c(OC)c1,.,.,48,.,.,.
N#C/C(=C(/O)c1ccc(Cl)c([N+](=O)[O-])c1)c1nc2ccccc2[nH]1,.,66.4,.,/,.,.
CCCOc1ccc(Cc2nn3c(=O)/c(=C/c4ccco4)sc3nc2=O)cc1,.,74.5,.,.,.,.
COCCNC(=O)c1cc2c(=O)n3cccc(C)c3nc2n1C,.,/,.,/,/,.
O=C(/C=C/c1ccco1)NC(=S)Nc1cccc(-c2nc3ccccc3o2)c1,.,/,.,.,64.6,.

# From PubChem BioAssay
